Numbering of substitutions follows the chain as printed; changes in the protein carry UniProt numbers. In all, about 16,000 sequences were measured (“ka relative to ugcaugu”: median about 0.096, highest 2% from about 0.35 on). What follows is part of a selection rich in the highest values, with near analogues and random picks from the rest.

The text below walks through data of article PMC9911399, “Two distinct binding modes provide the RNA-binding protein RbFox with extraordinary sequence specificity”.

The labels stand for the following.
T1: RBFOX1 RRM RbFoxmut (Fox-RRM*) (Homo sapiens, UniProt Q9NWB1 109-208, R118D;E147R;N151S;E152T)
T1 sequence: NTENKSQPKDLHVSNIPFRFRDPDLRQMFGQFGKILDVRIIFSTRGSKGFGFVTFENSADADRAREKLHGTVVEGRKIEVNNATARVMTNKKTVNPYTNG

B1: CCAUUAU (DNA:RNA)
RNA: GGGAGACCGGAAUUCAGAUUGUCCCCAUUAUUUAAAUCCCGUCGUAGCCACCA
DNA 1: CAATCTGAATTCCGGTCTCCC
DNA 2: TGGTGGCTACGACGGGATT
B2: GUGUGGC (DNA:RNA)
RNA: B1 RNA with C25G, C26U, A27G, U29G, A30G, U31C
DNA 1: CAATCTGAATTCCGGTCTCCC
DNA 2: TGGTGGCTACGACGGGATT
B3: UUGGCUA (DNA:RNA)
RNA: GGGAGACCGGAAUUCAGAUUGUCCUUGGCUAUUAAAUCCCGUCGUAGCCACCA
DNA 1: CAATCTGAATTCCGGTCTCCC
DNA 2: TGGTGGCTACGACGGGATT
B4: UUGGCUC (DNA:RNA)
RNA: B3 RNA with A31C
DNA 1: CAATCTGAATTCCGGTCTCCC
DNA 2: TGGTGGCTACGACGGGATT
B5: UUGGCUG (DNA:RNA)
RNA: B3 RNA with A31G
DNA 1: CAATCTGAATTCCGGTCTCCC
DNA 2: TGGTGGCTACGACGGGATT
B6: GUGGCUG (DNA:RNA)
RNA: B3 RNA with U25G, A31G
DNA 1: CAATCTGAATTCCGGTCTCCC
DNA 2: TGGTGGCTACGACGGGATT
B7: GUGGCUC (DNA:RNA)
RNA: B3 RNA with U25G, A31C
DNA 1: CAATCTGAATTCCGGTCTCCC
DNA 2: TGGTGGCTACGACGGGATT
B8: GAACUCU (DNA:RNA)
RNA: B1 RNA with C25G, C26A, U28C, A30C
DNA 1: CAATCTGAATTCCGGTCTCCC
DNA 2: TGGTGGCTACGACGGGATT
B9: CGGUAAG (DNA:RNA)
RNA: B1 RNA with C26G, A27G, U29A, U31G
DNA 1: CAATCTGAATTCCGGTCTCCC
DNA 2: TGGTGGCTACGACGGGATT
B10: CCGGUCA (DNA:RNA)
RNA: B1 RNA with A27G, U28G, A30C, U31A
DNA 1: CAATCTGAATTCCGGTCTCCC
DNA 2: TGGTGGCTACGACGGGATT
B11: UGCGACA (DNA:RNA)
RNA: B3 RNA with U26G, G27C, C29A, U30C
DNA 1: CAATCTGAATTCCGGTCTCCC
DNA 2: TGGTGGCTACGACGGGATT
B12: UGGGCUG (DNA:RNA)
RNA: B3 RNA with U26G, A31G
DNA 1: CAATCTGAATTCCGGTCTCCC
DNA 2: TGGTGGCTACGACGGGATT
B13: UGGCUGU (DNA:RNA)
RNA: B1 RNA with C25U, C26G, A27G, U28C, A30G
DNA 1: CAATCTGAATTCCGGTCTCCC
DNA 2: TGGTGGCTACGACGGGATT
B14: UGGGGGC (DNA:RNA)
RNA: B3 RNA with U26G, C29G, U30G, A31C
DNA 1: CAATCTGAATTCCGGTCTCCC
DNA 2: TGGTGGCTACGACGGGATT
B15: UGGGCUC (DNA:RNA)
RNA: B3 RNA with U26G, A31C
DNA 1: CAATCTGAATTCCGGTCTCCC
DNA 2: TGGTGGCTACGACGGGATT
B16: CUGGCUG (DNA:RNA)
RNA: B3 RNA with U25C, A31G
DNA 1: CAATCTGAATTCCGGTCTCCC
DNA 2: TGGTGGCTACGACGGGATT
B17: CUGUGGC (DNA:RNA)
RNA: B1 RNA with C26U, A27G, U29G, A30G, U31C
DNA 1: CAATCTGAATTCCGGTCTCCC
DNA 2: TGGTGGCTACGACGGGATT
B18: GGUGCCG (DNA:RNA)
RNA: B3 RNA with U25G, U26G, G27U, U30C, A31G
DNA 1: CAATCTGAATTCCGGTCTCCC
DNA 2: TGGTGGCTACGACGGGATT
B19: CCCAUAA (DNA:RNA)
RNA: B1 RNA with A27C, U28A, U31A
DNA 1: CAATCTGAATTCCGGTCTCCC
DNA 2: TGGTGGCTACGACGGGATT
B20: CGUUUAU (DNA:RNA)
RNA: B1 RNA with C26G, A27U
DNA 1: CAATCTGAATTCCGGTCTCCC
DNA 2: TGGTGGCTACGACGGGATT
B21: GUCCGUC (DNA:RNA)
RNA: B3 RNA with U25G, G27C, G28C, C29G, A31C
DNA 1: CAATCTGAATTCCGGTCTCCC
DNA 2: TGGTGGCTACGACGGGATT
B22: GCGCGCA (DNA:RNA)
RNA: B3 RNA with U25G, U26C, G28C, C29G, U30C
DNA 1: CAATCTGAATTCCGGTCTCCC
DNA 2: TGGTGGCTACGACGGGATT
B23: GCAUGUC (DNA:RNA)
RNA: B1 RNA with C25G, U29G, A30U, U31C
DNA 1: CAATCTGAATTCCGGTCTCCC
DNA 2: TGGTGGCTACGACGGGATT
B24: GCAUAUG (DNA:RNA)
RNA: B1 RNA with C25G, U29A, A30U, U31G
DNA 1: CAATCTGAATTCCGGTCTCCC
DNA 2: TGGTGGCTACGACGGGATT
B25: GCGCAUA (DNA:RNA)
RNA: B3 RNA with U25G, U26C, G28C, C29A
DNA 1: CAATCTGAATTCCGGTCTCCC
DNA 2: TGGTGGCTACGACGGGATT
B26: GCAUGUG (DNA:RNA)
RNA: B1 RNA with C25G, U29G, A30U, U31G
DNA 1: CAATCTGAATTCCGGTCTCCC
DNA 2: TGGTGGCTACGACGGGATT
B27: GCGCAUG (DNA:RNA)
RNA: B3 RNA with U25G, U26C, G28C, C29A, A31G
DNA 1: CAATCTGAATTCCGGTCTCCC
DNA 2: TGGTGGCTACGACGGGATT
B28: GCACAUG (DNA:RNA)
RNA: B1 RNA with C25G, U28C, U29A, A30U, U31G
DNA 1: CAATCTGAATTCCGGTCTCCC
DNA 2: TGGTGGCTACGACGGGATT
B29: GCAGAUG (DNA:RNA)
RNA: B1 RNA with C25G, U28G, U29A, A30U, U31G
DNA 1: CAATCTGAATTCCGGTCTCCC
DNA 2: TGGTGGCTACGACGGGATT
B30: GGCUGGU (DNA:RNA)
RNA: B1 RNA with C25G, C26G, A27C, U29G, A30G
DNA 1: CAATCTGAATTCCGGTCTCCC
DNA 2: TGGTGGCTACGACGGGATT
B31: GAAGAAG (DNA:RNA)
RNA: B1 RNA with C25G, C26A, U28G, U29A, U31G
DNA 1: CAATCTGAATTCCGGTCTCCC
DNA 2: TGGTGGCTACGACGGGATT

The experiment deals with T1, RBFOX1 RRM RbFoxmut (Fox-RRM*). Nature of the experiment: EMSA; HiTS-Eq, 1 nM pool, 10 min; buffer printed only for the single-RNA assays: 10 mM Tris pH 7.5, 150 mM NaCl, 3.4 mM EDTA, 0.001% NP-40, 30 C. To be noted: tags: His6 N-terminal (pET28a); label: 5' 32P. The method, boiled down:
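A pool of RNA with 7 randomized nucleotides, 5′-radiolabelled and with DNA-annealed flanks, was equilibrated at 1 nM for 10 min in 50 µL with purified RbFox RRM, wild type or mutant, across increasing protein concentrations. Free RNA was separated by 8% native PAGE, excised, reverse-transcribed, barcoded by PCR and sequenced. Relative association constants were obtained from read-count changes of each RNA species versus the control reaction and normalised to the cognate motif.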
On to B1, for which the binding signal is 0.131 KA relative to UGCAUGU. Turning to B2, the binding signal was 0.132 KA relative to UGCAUGU. For B3 the value was 0.168 KA relative to UGCAUGU. Take B4: the binding signal was 0.134 KA relative to UGCAUGU. Turning to B5, the binding signal is 0.435 KA relative to UGCAUGU. B6: the binding signal is 0.549 KA relative to UGCAUGU. As for B7, the binding signal was 0.125 KA relative to UGCAUGU. For the molecule B8, the binding signal is 0.053 KA relative to UGCAUGU. Under B9 stands 0.0872 KA relative to UGCAUGU; under B10, 0.0703 KA relative to UGCAUGU. For B11, the binding signal is 0.0626 KA relative to UGCAUGU. Under B12 stands 0.462 KA relative to UGCAUGU; under B13, 0.299 KA relative to UGCAUGU; under B14, 0.0983 KA relative to UGCAUGU. Under B15 stands 0.115 KA relative to UGCAUGU; under B16, 0.431 KA relative to UGCAUGU. For B17, the binding signal was 0.102 KA relative to UGCAUGU. On to B18, for which the binding signal was 0.128 KA relative to UGCAUGU. B19: the binding signal was 0.0954 KA relative to UGCAUGU. Under B20 stands 0.147 KA relative to UGCAUGU; under B21, 0.0864 KA relative to UGCAUGU. For B22, the binding signal was 0.13 KA relative to UGCAUGU. Under B23 stands 0.492 KA relative to UGCAUGU; under B24, 0.197 KA relative to UGCAUGU; under B25, 0.152 KA relative to UGCAUGU. B26: the binding signal was 0.954 KA relative to UGCAUGU. B27: the binding signal was 1.33 KA relative to UGCAUGU. Under B28 stands 0.128 KA relative to UGCAUGU; under B29, 0.142 KA relative to UGCAUGU. Take B30: the binding signal was 0.14 KA relative to UGCAUGU. For B31, the binding signal was 0.0975 KA relative to UGCAUGU.
